TTR transcr act: TTR transcription activation, primary screen. activation, % at 16.7 µM. SH-SY5Y TTR promoter Gaussia luciferase, luminescence; 100% = recombinant luciferase protein wells. 92,000 tested, 1.3% active. AID 1117267;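 active = activation above the mean of all tested compounds plus 3 SD, cut at about 9.5% in these data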;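 also: cells exposed to compounds for one day before reading; 0% = median of all test compound wells on the plate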
TTR inh HuH7: HuH7 TTR transcription inhibition, counter-screen. shares compounds with TTR transcr act. HuH7 TTR promoter-Gaussia luciferase reporter, luminescence. inhibition, % at 16.7 µM. 1,100 tested, 4% active. AID 1117279;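 active = average inhibition above the solvent-only control wells' mean plus 3 SD, cut at about 15% in these data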;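 also: 0% = cells with DMSO only and 100% = cells with inhibitor control FD; inhibitors lower well luminescence so higher value means more inhibition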
TTR act confirm: confirmation of human transthyretin transcription activators | shares compounds with TTR transcr act | SHSY5Y TTR promoter Gaussia luciferase, luminescence; 100% = purified Lucia enzyme wells, no cells | activation, % at 16.7 µM | 1,100 tested, under 10 active | AID 1117280;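 active = mean activation above a set limit taken from the earlier primary screen, cut at about 11% in these data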;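 also: 0% = DMSO-treated cells and 100% = recombinant Lucia luciferase without cells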
Numbers without * were called inactive. This excerpt belongs to a sample that is enriched for hits.

SMILES	TTR transcr act	others
COc1ccccc1N(CC(=O)NCC1CCCO1)C(=O)CNS(=O)(=O)c1ccc(Cl)cc1 (stereo not given)	2
CC(=O)N1c2ccccc2NC2=C(C(=O)CCC2)C1c1cccnc1 (stereo not given)	-1
Cc1cccc(C)c1OCC(=O)Nc1ccncc1	-1
Cc1ccc(NC(=O)CCc2c(C)nn(-c3ccc(N4CCOCC4)nn3)c2C)cc1	1
CC(C)C[C@H]1CNC(=O)C(=O)N1C[C@H](C)NC(=O)Cc1ccccc1	15*	TTR inh HuH7=0;TTR act confirm=0
COc1ccc(NC(=O)c2oc3ccccc3c2CSC)cc1S(=O)(=O)N1CCOCC1	-1
Cc1ccc(OCc2nnc(SCC(=O)O)n2-c2ccccc2)cc1	1
Cc1cn(S(=O)(=O)c2ccc(Cl)cc2)c(C)n1	2
CSCc1c(C(=O)Nc2ccc(N3CCOCC3)cc2)oc2ccccc12	14*	TTR inh HuH7=-12;TTR act confirm=0
CC(C)NC(=O)N(C)C[C@H]1Oc2ccc(NC(=O)Cn3cnnn3)cc2C(=O)N([C@H](C)CO)C[C@@H]1C	0
CCc1ccc(-n2nc3ccc(NC(=O)c4ccc5c(c4)OCO5)cc3n2)cc1	14*	TTR inh HuH7=-2;TTR act confirm=0
CC(C)(C)c1cc(C(=O)CCN2CCOCC2)cc(C(C)(C)C)c1O	-4
COc1ccc(C2CC(=O)C3=C(C2)Nc2ccccc2N(C(=O)CCC(=O)O)C3c2ccc(F)cc2)cc1 (stereo not given)	102*	TTR inh HuH7=-8;TTR act confirm=1
CS(=O)(=O)N1C[C@]2(c3ccccc3)CC1Cc1ccccc12	-1
COC(=O)CCN1CCN(S(=O)(=O)c2cccc(Br)c2)CC1	2
C[C@@H]1CN([C@H](C)CO)C(=O)CCCn2cc(nn2)CO[C@H]1CN(C)S(=O)(=O)c1ccc(-c2ccccc2)cc1	0
CCCC(C)C(=O)NC1CCCCN(Cc2ccc(C)cc2)C1=O (stereo not given)	-2
CCCCn1cnc2c(SCc3ccccc3F)nc(N)nc21	-2
O=C(O)C1CCCCC1C(=O)Nc1ccc(F)c(F)c1 (stereo not given)	12*	TTR inh HuH7=-7;TTR act confirm=0
Cc1cc(O)ccc1NC(=O)Cc1cccc2ccccc12	2
COc1ccc(CNC(=O)C2(CC3CC(c4ccccc4)=NO3)CCN(C(=O)CCCCCBr)CC2)cc1 (stereo not given)	1
CC(C)(C)OC(=O)NCc1cc2c(cc1/C=C/S(=O)(=O)NC1CCCC1)OCO2	2
COC(=O)[C@]12C[C@H](CC(=O)N3CCSCC3)C(=O)N(Cc3ccco3)C1=C[C@H](C1CCCC1)O[C@@H]2C	0
CC(C)(C)c1cc(C(=O)O)n(Cc2ccc(Cl)cc2Cl)n1	-1
CCOCCn1c(CN2CCc3ccccc3C2)nc2c1c(=O)n(C)c(=O)n2C	13*	TTR inh HuH7=2;TTR act confirm=0
SMILES	TTR transcr act	others
CCCCOCCCNC(=O)C[C@H]1C[C@@]2(C(=O)OC)C(=C[C@H](COCc3ccccc3)O[C@@H]2C)N(CCc2ccc(OC)c(OC)c2)C1=O	0
CCc1c(C2(O)CCCCC2)[nH]c2cnccc12	13*	TTR inh HuH7=-4;TTR act confirm=0
COCCSc1ccccc1C(=O)N1CCCC(C)C1 (stereo not given)	21*	TTR inh HuH7=-26;TTR act confirm=0
O=C(NC12CC3CC(CC(C3)C1)C2)c1cc(F)c(F)cc1Cl	0
CCOC(=O)[C@]12CCCC=C1N(CCCOC)C(=O)[C@@H]2CC(=O)NCCc1ccccc1OC	0
COc1ccc(C(=O)Nc2cc(OC)nc(OC)n2)cc1	0
COc1ccc(CCN2C(=S)N(C)C(=O)C2CC(=O)Nc2ccc(F)cc2)cc1 (stereo not given)	0
CCCn1c(N)c(N(CCOC)C(=O)c2cccc(F)c2)c(=O)[nH]c1=O	-1
O=C(Cc1cccc(NC(=O)C2CCCN(C(=O)c3ccccc3)C2)c1)Nc1cccc(C(=O)N2CCCCC2)c1 (stereo not given)	3
Cc1ccc(S(=O)(=O)NC[C@@H]2C[C@H](c3ccccc3)ON2S(=O)(=O)c2ccc(C)cc2)cc1	10*	TTR inh HuH7=-10;TTR act confirm=-1
Cc1ccc(N2C(=O)C3CCCN3C2=S)cc1C (stereo not given)	20*	TTR inh HuH7=-9;TTR act confirm=0
O=S1(=O)CCOC[C@H](c2ccccc2)N1Cc1cccc(F)c1	13*	TTR inh HuH7=0;TTR act confirm=0
COC(=O)c1cc(OC)c(OC)cc1NC(=S)Nc1cc(Cl)ccc1OC	9
O=C1C[C@@H](O)[C@H](O)c2cccc(O)c21	1
Cc1noc(C)c1COc1ccc(C(=O)Nc2ccccc2)cc1	0
CCC(Sc1nc(N)c(NC(=O)c2ccc(Br)o2)c(=O)[nH]1)C(=O)O (stereo not given)	12*	TTR inh HuH7=-10;TTR act confirm=0
COc1cccc(C(C)(O)c2nc(-c3cccc(C(=O)O)c3)cs2)c1 (stereo not given)	2
CC(=O)c1ccc(NC(=O)CCc2c(C)nn(-c3ccc(N4CCOCC4)nn3)c2C)cc1	-2
N#C/C(=C/C1=C(N2CCOCC2)C(=C/c2ccc(Cl)cc2)/CC1)C(=O)Nc1ccccc1F	-2
O=C(NNc1ccccc1)OCc1ccccc1	-1
CC1(C(=O)NS(=O)(=O)c2ccc(F)cc2F)CCN1C(=O)c1ccccc1 (stereo not given)	1
O=S(=O)(c1ccc(Cl)nc1)N(Cc1ccccc1)Cc1ccccc1	-3
CS(=O)(=O)N(CC(=O)N/N=C/c1cc([N+](=O)[O-])ccc1Cl)c1ccccc1	1
CC1=CC(=O)N(c2cccc3c(N4C(=O)C=C(C)C4=O)cccc23)C1=O	2
Cc1nc(CC(C)C)cc(C(=O)N2CCCC(Nc3ccc(C)c(C)c3)C2)n1 (stereo not given)	1
SMILES	TTR transcr act	others
Cc1cc(C)nc(SCC(=O)N/N=C/C=C/c2ccccc2)n1	14*	TTR inh HuH7=-12;TTR act confirm=0
O=C(O)CC/C(=N/NC(=O)c1cccs1)c1ccccc1	-1
Cc1cccc(Oc2ccc3c(c2)cc(C(=O)O)n3C)c1	-1
O=C(O)CC1(C(=O)O)CCCC1	-2
CC1Cc2ccccc2N1C(=O)CSc1nnnn1C (stereo not given)	6
CCOC(=O)c1c(NC(=O)COC(=O)c2ccccn2)sc2c1CCC2	4
CCSC1OC(C(COC(C)=O)OC(C)=O)C(OC(C)=O)C1NC(C)=S (stereo not given)	0
CC(C)(N[C@@H](Cc1c[nH]c2ccccc12)C(=O)NCC(c1ccccc1)c1ccccc1)C(=O)NC1CCCCC1	-2
Cc1ccccc1CCN(CC(=O)NCc1ccc(F)cc1)C(=O)c1csnn1	0
COC(=O)C[C@@H]1CC[C@@H]2[C@H](COc3ccc(NC(=O)c4ccc5c(c4)OCO5)cc3C(=O)N2C)O1	0
COc1c(O)cccc1[C@@H](O)C1CCN(CCc2ccc(F)cc2)CC1	70*	TTR inh HuH7=-4;TTR act confirm=0
CC(C)Cc1nnc(NC(=O)CCN2C(=O)c3ccccc3C2=O)s1	0
COC(=O)[C@]12C[C@H](CC(=O)N3CCOCC3)C(=O)N(Cc3ccc(Cl)cc3Cl)C1=C[C@H](C(C)(C)C)O[C@@H]2C	-1

Compound activity as filed in PubChem BioAssay.
